Common to all, as to assay: log2 fold change, soluble protein after heating vs DMSO (PISA); higher = thermal stabilisation; K562 lysate, 10 uM; active = over 0.2 and 3.5 SD of the protein, either way, in both replicates (recomputed)
Compound in assay [1]: Cc1cn(-c2cc(NC(=O)c3ccc(C)c(Nc4nccc(-c5cccnc5)n4)c3)cc(C(F)(F)F)c2)cn1 [nilotinib]
The method in brief:
(§1)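 To prepare the extract, K562 pellets were dounce-homogenised in PBS pH 7.4 with 1 mM MgCl2, giving crude material at 1 mg/mL protein. This was treated with 10 μM compound for 30 min, then heated in aliquots for 3 min over 48°C-58°C before pooling and addition of NP-40 to 0.5% at 4°C. Centrifugation at 21,000xg for 90 min left soluble protein in the supernatant, which TMTpro 16plex LC-MS/MS quantified with equalised channel sums. Results are log-two fold changes in thermal stability compared with solvent controls, from duplicates.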

Compound in assay [2]: Cc1nc(Nc2n[nH]c3c2CN(C(=O)N[C@H](CN(C)C)c2ccccc2)C3(C)C)c2sccc2n1
The method in brief:
as §1

Compound in assay [3]: Cc1nc(Nc2ncc(C(=O)Nc3c(C)cccc3Cl)s2)cc(N2CCN(CCO)CC2)n1 [dasatinib]
In short, it runs like this: as §1

Compound in assay [4]: Cc1ncc(-c2ccnc(Nc3ccc(S(C)(=O)=O)cc3)n2)n1C(C)C
The method in brief:
as §1

Compound in assay [5]: Cn1cc(-c2ccc3c(c2)CCN3C(=O)Cc2cccc(C(F)(F)F)c2)c2c(N)ncnc21
In short, it runs like this: as §1

Compound in assay [6]: Cn1cc(CNCC2CCN(c3ncc(C(=O)NO)cn3)CC2)c2ccccc21 [quisinostat]
In short, it runs like this:
as §1

Compound in assay [7]: Cn1cncc1[C@@](N)(c1ccc(Cl)cc1)c1ccc2c(c1)c(-c1cccc(Cl)c1)cc(=O)n2C [tipifarnib]
In short, it runs like this:
as §1

Compound in assay [8]: NC(=O)Nc1cc(-c2cccc(F)c2)sc1C(=O)N[C@H]1CCCNC1
The method in brief: as §1

Compound in assay [9]: NC(=O)c1cnc(N[C@@H]2CCCC[C@@H]2N)nc1Nc1cccc(-n2nccn2)c1
In short, it runs like this: as §1

Compound in assay [10]: NC1(c2ccc(-c3nc4ccn5c(=O)[nH]nc5c4cc3-c3ccccc3)cc2)CCC1
The method in brief: as §1

The full data set covers some 8,800 targets. This sample favours those with a hit. About 0.5% of all pairs of compound and target were hits. Unmarked numbers belong to inactive results.

Sequence of UniProt Q13330 (Q13330 whole entry, looked up): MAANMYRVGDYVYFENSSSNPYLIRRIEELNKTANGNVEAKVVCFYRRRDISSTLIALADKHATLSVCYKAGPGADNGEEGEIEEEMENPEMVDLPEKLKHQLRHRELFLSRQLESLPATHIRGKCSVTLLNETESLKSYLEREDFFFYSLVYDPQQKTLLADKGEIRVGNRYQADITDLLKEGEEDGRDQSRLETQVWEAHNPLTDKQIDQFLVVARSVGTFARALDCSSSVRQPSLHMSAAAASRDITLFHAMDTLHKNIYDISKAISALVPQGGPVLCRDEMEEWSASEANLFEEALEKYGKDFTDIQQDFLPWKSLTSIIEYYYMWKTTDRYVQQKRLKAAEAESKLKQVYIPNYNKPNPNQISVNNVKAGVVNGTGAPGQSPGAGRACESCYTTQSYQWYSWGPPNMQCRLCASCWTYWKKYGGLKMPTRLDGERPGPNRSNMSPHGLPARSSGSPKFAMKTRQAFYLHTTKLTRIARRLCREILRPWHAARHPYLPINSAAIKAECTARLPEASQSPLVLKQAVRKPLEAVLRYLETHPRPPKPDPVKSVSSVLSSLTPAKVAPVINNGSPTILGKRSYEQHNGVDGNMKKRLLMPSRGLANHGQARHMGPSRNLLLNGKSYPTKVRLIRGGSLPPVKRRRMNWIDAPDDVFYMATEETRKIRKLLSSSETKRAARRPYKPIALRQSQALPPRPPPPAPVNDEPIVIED
Sequence of UniProt Q8TE04 (Q8TE04 whole entry, looked up): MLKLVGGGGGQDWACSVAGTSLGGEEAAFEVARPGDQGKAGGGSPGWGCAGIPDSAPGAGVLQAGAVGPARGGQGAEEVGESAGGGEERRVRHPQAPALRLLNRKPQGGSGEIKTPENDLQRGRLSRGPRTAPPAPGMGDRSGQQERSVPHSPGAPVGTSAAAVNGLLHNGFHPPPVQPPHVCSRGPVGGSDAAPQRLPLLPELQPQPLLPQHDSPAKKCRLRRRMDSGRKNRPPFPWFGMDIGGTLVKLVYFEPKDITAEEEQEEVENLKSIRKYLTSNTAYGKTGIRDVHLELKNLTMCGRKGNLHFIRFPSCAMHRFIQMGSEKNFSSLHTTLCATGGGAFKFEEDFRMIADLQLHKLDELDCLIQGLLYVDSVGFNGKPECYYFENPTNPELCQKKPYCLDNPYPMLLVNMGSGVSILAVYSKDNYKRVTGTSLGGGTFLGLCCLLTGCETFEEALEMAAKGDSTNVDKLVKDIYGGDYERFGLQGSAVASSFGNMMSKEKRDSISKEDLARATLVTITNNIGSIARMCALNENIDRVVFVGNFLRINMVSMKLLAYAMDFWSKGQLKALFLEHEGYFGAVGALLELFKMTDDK
Sequence of UniProt Q9NZJ9 (Q9NZJ9 whole entry, looked up): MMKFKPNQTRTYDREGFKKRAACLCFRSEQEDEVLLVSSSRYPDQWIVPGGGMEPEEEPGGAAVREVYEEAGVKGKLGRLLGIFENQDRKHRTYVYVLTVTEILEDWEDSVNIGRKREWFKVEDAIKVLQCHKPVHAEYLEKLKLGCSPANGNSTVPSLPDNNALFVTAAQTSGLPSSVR
Sequence of UniProt O76041 (O76041 whole entry, looked up): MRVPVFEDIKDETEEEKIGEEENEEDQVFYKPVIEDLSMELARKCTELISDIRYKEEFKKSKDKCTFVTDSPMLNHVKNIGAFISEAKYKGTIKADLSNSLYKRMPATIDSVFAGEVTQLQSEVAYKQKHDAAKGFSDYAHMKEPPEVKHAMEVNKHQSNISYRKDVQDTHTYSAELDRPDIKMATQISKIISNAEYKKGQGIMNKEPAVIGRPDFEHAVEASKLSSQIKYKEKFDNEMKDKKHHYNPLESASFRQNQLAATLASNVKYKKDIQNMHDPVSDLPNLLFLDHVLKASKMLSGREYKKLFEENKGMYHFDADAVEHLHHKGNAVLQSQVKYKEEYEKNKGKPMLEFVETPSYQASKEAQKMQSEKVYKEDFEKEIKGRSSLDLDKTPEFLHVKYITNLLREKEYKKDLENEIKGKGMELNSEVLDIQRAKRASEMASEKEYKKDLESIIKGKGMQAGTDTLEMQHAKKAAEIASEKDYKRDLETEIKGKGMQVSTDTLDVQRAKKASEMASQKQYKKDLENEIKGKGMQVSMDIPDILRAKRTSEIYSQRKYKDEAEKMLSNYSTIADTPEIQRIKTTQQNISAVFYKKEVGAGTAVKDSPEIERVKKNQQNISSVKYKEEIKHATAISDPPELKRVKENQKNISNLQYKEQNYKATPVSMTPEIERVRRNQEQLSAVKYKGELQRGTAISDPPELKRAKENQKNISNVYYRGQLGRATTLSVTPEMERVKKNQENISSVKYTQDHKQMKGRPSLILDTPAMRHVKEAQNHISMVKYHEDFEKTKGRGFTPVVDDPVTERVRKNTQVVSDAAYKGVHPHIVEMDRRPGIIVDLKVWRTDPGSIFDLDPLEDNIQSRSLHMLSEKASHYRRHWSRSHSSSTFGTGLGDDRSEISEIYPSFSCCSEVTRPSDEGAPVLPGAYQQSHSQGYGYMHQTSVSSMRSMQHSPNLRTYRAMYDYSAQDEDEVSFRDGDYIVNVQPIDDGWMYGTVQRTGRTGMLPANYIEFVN
Sequence of UniProt Q9UDX5 (Q9UDX5 whole entry, looked up): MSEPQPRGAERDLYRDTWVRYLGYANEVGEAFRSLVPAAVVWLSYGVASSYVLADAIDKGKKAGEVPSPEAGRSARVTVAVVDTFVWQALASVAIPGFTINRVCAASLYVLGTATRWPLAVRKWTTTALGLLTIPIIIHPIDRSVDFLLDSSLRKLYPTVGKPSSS
Sequence of UniProt Q96NT1 (Q96NT1 whole entry, looked up): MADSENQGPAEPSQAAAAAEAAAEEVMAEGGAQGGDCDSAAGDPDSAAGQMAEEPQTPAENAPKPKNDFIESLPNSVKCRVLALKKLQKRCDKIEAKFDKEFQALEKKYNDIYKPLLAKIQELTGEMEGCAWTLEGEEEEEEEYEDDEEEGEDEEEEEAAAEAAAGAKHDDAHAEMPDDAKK
Sequence of UniProt Q9BPZ3 (Q9BPZ3 whole entry, looked up): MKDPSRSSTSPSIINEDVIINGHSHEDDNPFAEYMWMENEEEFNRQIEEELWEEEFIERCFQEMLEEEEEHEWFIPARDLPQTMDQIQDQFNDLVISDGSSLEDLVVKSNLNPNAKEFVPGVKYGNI
Sequence of UniProt Q13153 (Q13153 whole entry, looked up): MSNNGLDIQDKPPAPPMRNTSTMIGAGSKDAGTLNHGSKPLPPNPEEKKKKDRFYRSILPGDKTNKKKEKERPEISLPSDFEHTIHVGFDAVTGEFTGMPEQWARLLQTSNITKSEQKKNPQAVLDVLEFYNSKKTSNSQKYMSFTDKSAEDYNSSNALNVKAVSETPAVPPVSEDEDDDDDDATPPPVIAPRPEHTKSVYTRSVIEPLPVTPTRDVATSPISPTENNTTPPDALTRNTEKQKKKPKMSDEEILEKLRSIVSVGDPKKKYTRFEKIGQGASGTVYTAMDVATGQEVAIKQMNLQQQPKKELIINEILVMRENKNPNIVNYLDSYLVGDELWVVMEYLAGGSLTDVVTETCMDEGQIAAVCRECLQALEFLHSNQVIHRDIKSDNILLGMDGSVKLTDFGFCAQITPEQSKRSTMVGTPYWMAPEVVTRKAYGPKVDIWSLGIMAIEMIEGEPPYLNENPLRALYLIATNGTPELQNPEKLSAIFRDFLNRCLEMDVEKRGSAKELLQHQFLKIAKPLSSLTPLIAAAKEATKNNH
Sequence of UniProt O60313 (O60313 whole entry, looked up): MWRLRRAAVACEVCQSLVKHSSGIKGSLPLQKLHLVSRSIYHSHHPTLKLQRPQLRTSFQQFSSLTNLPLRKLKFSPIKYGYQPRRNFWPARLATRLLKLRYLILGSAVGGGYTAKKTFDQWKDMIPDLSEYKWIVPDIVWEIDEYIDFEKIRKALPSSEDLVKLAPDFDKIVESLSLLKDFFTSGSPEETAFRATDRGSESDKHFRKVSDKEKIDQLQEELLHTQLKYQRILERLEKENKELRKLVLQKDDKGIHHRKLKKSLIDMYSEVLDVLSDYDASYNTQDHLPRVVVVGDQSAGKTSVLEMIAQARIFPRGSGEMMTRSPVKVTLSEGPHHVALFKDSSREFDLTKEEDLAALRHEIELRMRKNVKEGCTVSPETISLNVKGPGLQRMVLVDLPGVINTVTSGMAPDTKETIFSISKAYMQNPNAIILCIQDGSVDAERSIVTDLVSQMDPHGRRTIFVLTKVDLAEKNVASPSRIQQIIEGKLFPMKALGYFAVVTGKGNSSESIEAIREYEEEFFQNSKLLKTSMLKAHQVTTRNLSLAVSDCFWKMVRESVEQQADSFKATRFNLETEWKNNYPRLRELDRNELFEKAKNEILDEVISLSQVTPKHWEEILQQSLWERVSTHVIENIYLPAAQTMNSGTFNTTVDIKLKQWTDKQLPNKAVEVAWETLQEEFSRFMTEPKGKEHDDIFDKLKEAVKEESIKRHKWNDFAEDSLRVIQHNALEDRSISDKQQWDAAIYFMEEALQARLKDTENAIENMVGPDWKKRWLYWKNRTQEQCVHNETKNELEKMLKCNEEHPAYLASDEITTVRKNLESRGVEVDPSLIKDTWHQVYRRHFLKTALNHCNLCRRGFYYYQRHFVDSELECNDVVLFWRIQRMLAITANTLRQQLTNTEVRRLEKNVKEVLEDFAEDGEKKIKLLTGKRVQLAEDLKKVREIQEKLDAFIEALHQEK

As to NT5DC2 isoform 2 (UniProt Q9H857), the log2 fold change in assay [1] was 0.025; in [2] it was -0.041; in [3] it was 0.067; in assay [4], 0.029; in assay [5] it was -0.027; in [6], -0.002. Also, the log2 fold change is -0.027 in [7], -0.002 in [8], 0.06 in [9] and -0.011 in [10].

Take PANK1 (UniProt Q8TE04): the log2 fold change in [1] was -0.005; in assay [2], 0.014; in assay [3] it was -0.028; in assay [4] it was -0.05; in assay [5], 0.053; in [6] it was -0.039. The log2 fold change is 0.079 in [7], 0.062 in assay [8], -0.007 in [9] and 0.062 in assay [10].

Turning to NDC1 (UniProt Q9BTX1), the log2 fold change is -0.019 in assay [1]; -0.006 in assay [2]; -0.071 in assay [3]; -0.018 in assay [4]; 0.052 in assay [5]; -0.03 in [6]. The log2 fold change was 0.009 in assay [7], 0 in assay [8], -0.01 in assay [9] and -0.028 in [10].

Regarding OPA1 isoform 2 (UniProt O60313), the log2 fold change in assay [1] was 0.026; in assay [2] it was -0.008; in assay [3], -0.07; in assay [4], 0.007; in assay [5], 0.018; in assay [6], 0.055. Further, the log2 fold change in assay [7] was -0.035; in [8], 0.025; in [9], 0.016; in assay [10], -0.012.

Regarding MTA1 (UniProt Q13330), the log2 fold change in assay [1] is 0.042; in assay [2], 0.01; in assay [3], -0.023; in assay [4] it was 0.033; in assay [5], 0.005; in [6], -0.089. For the same target, the log2 fold change in assay [7] was -0.03; in assay [8], 0.052; in assay [9], -0.033; in [10], -0.004.

Turning to NAP1L5 (UniProt Q96NT1), the log2 fold change in assay [1] was -0.008; in [2] it was -0.053; in assay [3], 0.024; in assay [4], 0.045; in assay [5], 0.01; in assay [6], 0.068. The log2 fold change in assay [7] is 0.054; in [8], -0.05; in [9], -0.049; in assay [10] it was 0.005.

Take MTFP1 (UniProt Q9UDX5): the log2 fold change was 0.044 in [1]; -0.021 in [2]; 0.069 in assay [3]; 0.043 in assay [4]; 0.008 in assay [5]; 0.133 in assay [6]. Also, the log2 fold change in [7] is -0.014; in assay [8] it was 0.02; in assay [9] it was -0.103; in assay [10], -0.004.

With OSBPL1A (UniProt Q9BXW6), the log2 fold change in assay [1] is -0.07; in assay [2], -0.02; in [3], -0.044; in [4], -0.051; in assay [5], -0.027; in assay [6], -0.147. In addition, the log2 fold change in assay [7] is 0.015; in [8], 0; in assay [9] it was -0.024; in assay [10] it was -0.388 (active).

On to NEBL (UniProt O76041), for which the log2 fold change was -0.024 in [1]; 0.019 in assay [2]; 0.089 in [3]; 0.032 in assay [4]; -0.007 in assay [5]; -0.045 in assay [6]. The log2 fold change in assay [7] was 0.008; in [8] it was -0.065; in [9], -0.018; in assay [10] it was -0.03.

As for PAK1 (UniProt Q13153), the log2 fold change in assay [1] was 0.028; in [2], 0.02; in [3], 0.046; in assay [4], 0.012; in [5] it was -0.024; in assay [6] it was 0.044. Besides, the log2 fold change is -0.053 in [7], -0.028 in assay [8], -0.025 in [9] and -0.012 in assay [10].

NOC2L (UniProt Q9Y3T9): the log2 fold change in assay [1] was 0.027; in assay [2], 0.022; in [3], -0.03; in assay [4] it was -0.046; in [5], -0.052; in assay [6], -0.082. Also, the log2 fold change in [7] is -0.087; in [8], 0.058; in assay [9], 0.014; in [10], -0.019.

For the target NCOR2 (UniProt C9J0Q5), the log2 fold change in [1] was 0.09; in [2], -0.034; in assay [3], -0.082; in assay [4] it was 0.043; in assay [5], -0.015; in [6], -0.034. Also, the log2 fold change in [7] is -0.045; in assay [8], 0.047; in [9], 0.025; in assay [10] it was 0.022.

As for PAIP2 (UniProt Q9BPZ3), the log2 fold change is 0.136 in assay [1]; 0.062 in assay [2]; -0.047 in assay [3]; -0.009 in assay [4]; -0.049 in assay [5]; 0.007 in [6]. Further, the log2 fold change was -0.1 in [7], -0.087 in assay [8], -0.02 in assay [9] and -0.018 in [10].

On to NUDT4 isoform 2 (UniProt Q9NZJ9), for which the log2 fold change in assay [1] is -0.004; in [2] it was 0.012; in assay [3], 0.13; in [4], -0.002; in assay [5], 0.038; in [6], -0.012. For the same target, the log2 fold change was -0.044 in [7], 0.016 in [8], -0.042 in assay [9] and 0.043 in [10].

For the target MTMR6 (UniProt Q9Y217), the log2 fold change in assay [1] is -0.04; in [2] it was 0.063; in assay [3] it was -0.036; in assay [4], -0.026; in assay [5] it was -0.076; in assay [6], -0.116. Also, the log2 fold change in [7] is -0.024; in assay [8], 0.086; in assay [9] it was -0.007; in [10], -0.032.

The record behind these values is the supplement of paper PMC10849652.
